In PubChem BioAssay (EPA / NIEHS):
Results filed as inconclusive are left out. The source holds several records for some structures; these can differ, active in one and inactive in another. The source made the active and inactive calls. How the source made its calls: active means hit-call score of the fitted dose curve at least 0.9, where 1 is the maximum; inconclusive means response in the unintended direction; inactive means score below 0.9.

system: not listed separately; assay: ACEA_ER_AUC_viability: ACEA Biosciences xCELLigence Real-Time Cell Analysis on Estrogen Receptor Agonism for Viability (AID 2283782);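 further: hit means loss of impedance signal meaning reduced cell growth or viability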
Procedure, shortened: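 Read-out: real-time electrical impedance (RT-CES) area under curve, loss of signal taken as reduced viability, normalized to DMSO baseline. T-47D cells, charcoal-stripped serum medium, compounds up to 100 uM final, continuous exposure, 80 h.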

Compound	AC50	outcome
Oc1cc2ccccc2cc1O	40.8 µM (active)	
O=C1OC2(c3ccccc31)c1cc(I)c(O)c(I)c1Oc1c2cc(I)c(O)c1I	18.5 µM (active)	inactive
Cc1cc(C(=C2C=CC(=Nc3ccc(S(=O)(=O)O)cc3)C=C2)c2ccc(Nc3ccc(S(=O)(=O)O)cc3)cc2)cc(S(=O)(=O)O)c1N		inactive
O=C(CCCN1CCC(O)(c2ccc(Cl)cc2)CC1)c1ccc(F)cc1		inactive
CC(C)(C)c1ccc(O)c(O)c1	23.4 µM (active)	
CC1=NN(c2ccccc2)C(=O)C1		inactive
COc1cc([N+](=O)[O-])ccc1N		inactive
CCCCc1oc2ccccc2c1C(=O)c1cc(I)c(OCCN(CC)CC)c(I)c1	11.5 µM (active)	
CCCCc1ccc2ccccc2c1S(=O)(=O)O		inactive
COC(O)c1ccccc1 (stereo unspecified)		inactive
CC(C)c1c(C(=O)Nc2ccccc2)c(-c2ccccc2)c(-c2ccc(F)cc2)n1CC[C@@H](O)C[C@@H](O)CC(=O)O	2.91 µM (active)	
Cn1sccc1=O	40.2 µM (active)	
CN(C)CCOC(c1ccccc1)c1ccccc1	50 µM (active)	
CC(O)COc1ccccc1 (stereo unspecified)		inactive
CC(C)[C@@H]1CC[C@@H](C)C[C@H]1O		inactive

target: AR (gene 367) (UniProt P10275); assay: ACEA_AR_agonist_80hr: ACEA Biosciences xCELLigence Real-Time Cell Analysis on Androgen Receptor Agonism for Proliferation (AID 2283783);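 further: hits increase impedance growth signal above DMSO baseline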
Sequence (P10275 whole entry, looked up): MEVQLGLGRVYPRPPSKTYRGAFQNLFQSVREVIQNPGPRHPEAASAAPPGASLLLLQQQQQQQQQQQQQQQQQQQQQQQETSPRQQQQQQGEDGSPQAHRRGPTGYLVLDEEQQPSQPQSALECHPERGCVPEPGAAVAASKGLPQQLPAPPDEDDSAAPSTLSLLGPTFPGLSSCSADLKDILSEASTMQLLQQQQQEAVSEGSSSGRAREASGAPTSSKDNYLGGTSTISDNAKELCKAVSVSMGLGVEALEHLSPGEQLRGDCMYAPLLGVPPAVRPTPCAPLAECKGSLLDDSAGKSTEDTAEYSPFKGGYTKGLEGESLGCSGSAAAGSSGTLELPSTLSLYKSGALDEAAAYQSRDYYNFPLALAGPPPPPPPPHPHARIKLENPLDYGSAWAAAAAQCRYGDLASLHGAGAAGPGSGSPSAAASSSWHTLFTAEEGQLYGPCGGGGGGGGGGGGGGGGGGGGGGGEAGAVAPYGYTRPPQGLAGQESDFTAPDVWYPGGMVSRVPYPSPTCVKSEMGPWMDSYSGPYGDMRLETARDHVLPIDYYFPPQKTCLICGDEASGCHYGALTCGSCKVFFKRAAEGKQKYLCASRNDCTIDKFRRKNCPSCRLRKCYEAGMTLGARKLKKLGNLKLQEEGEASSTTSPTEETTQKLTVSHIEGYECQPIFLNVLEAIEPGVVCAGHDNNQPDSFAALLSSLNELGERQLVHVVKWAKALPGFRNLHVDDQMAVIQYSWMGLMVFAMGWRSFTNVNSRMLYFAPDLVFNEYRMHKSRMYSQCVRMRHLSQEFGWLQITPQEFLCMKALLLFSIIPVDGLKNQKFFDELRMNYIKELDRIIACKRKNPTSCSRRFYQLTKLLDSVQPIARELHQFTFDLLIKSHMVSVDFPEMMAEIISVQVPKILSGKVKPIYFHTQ
Procedure, shortened: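 Impedance (RT-CES) growth signal at 80 h post-dose; 22Rv1 cells, 8-pt 1:4 series, top 100 uM final, DMSO ≤0.5%; duplicate plates; gain-of-signal fit relative to DMSO baseline.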

Compound	outcome
CN(Cc1cnc2nc(N)nc(N)c2n1)c1ccc(C(=O)N[C@@H](CCC(=O)O)C(=O)O)cc1	inactive
CCCCCCC(C)(C)C(=O)O	inactive
NC(=NCCCCCCN=C(N)/N=C(\N)Nc1ccc(Cl)cc1)/N=C(\N)Nc1ccc(Cl)cc1	inactive
O=C(c1ccccc1)c1ccccc1	inactive
CN(C)CCOC(c1ccccc1)c1ccccc1	inactive
CCCCCCc1ccc(N)cc1	inactive

system: not listed separately; assay: STM_H9_NormalizedViability: Cytotoxicity Assessment at 120 hours in the Stemina devTOX quickPredict H9 human embryonic stem cell (hESC)-based Assay (AID 2283784)
Procedure, shortened: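 Viability endpoint: background-corrected CellTiter-Fluor RFU expressed relative to the 0.1% DMSO mean on each plate. Undifferentiated H9 cells were treated with daily re-dosing and media change, and loss of signal was fitted.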

Compound	AC50	outcome
C=Cc1ccc(O)c(OC)c1	77.6 µM (active)	
CCCCC(CC)C(=O)O (stereo unspecified)		inactive
CC1=CC(=O)c2ccccc2C1=O		inactive
O=C(CCCN1CCC(O)(c2ccc(Cl)cc2)CC1)c1ccc(F)cc1		inactive
CC(C)(C)c1ccc(O)c(O)c1	86.5 µM (active)	
Cc1[nH]nc2c1N=C(c1ccccc1Cl)c1cc([N+](=O)[O-])ccc1N2	1.99 µM (active)	
CN(Cc1cnc2nc(N)nc(N)c2n1)c1ccc(C(=O)N[C@@H](CCC(=O)O)C(=O)O)cc1	0.0867 µM (active)	
CCCCc1oc2ccccc2c1C(=O)c1cc(I)c(OCCN(CC)CC)c(I)c1	4.41 µM (active)	
OCC(CO)(CBr)CBr		inactive
O=C(c1ccccc1)c1ccccc1		inactive
Cn1sccc1=O		inactive
CN(C)CCOC(c1ccccc1)c1ccccc1	8.23 µM (active)	
Oc1c(Cl)cc(Cl)cc1Sc1cc(Cl)cc(Cl)c1O		inactive

target: AR (gene 367) (UniProt P10275); assay: ACEA_AR_antagonist_80hr: ACEA Biosciences xCELLigence Real-Time Cell Analysis on Androgen Receptor Antagonism for Proliferation (AID 2283787);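 further: 22Rv1 human prostate cancer cells with growth followed by electrical impedance; hits lower the impedance growth signal relative to DMSO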
Procedure, shortened: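 Measures real-time proliferation of 22Rv1 prostate cancer cells by electrode impedance at 80 hours after dosing. Test articles ran at eight concentrations (1:4 steps, top 100 uM final) in biological duplicate.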

Compound	outcome	AC50
CCCCCCCCCC=CCC1CC(=O)OC1=O (stereo unspecified)	inactive	
Cc1cc(C(=C2C=CC(=Nc3ccc(S(=O)(=O)O)cc3)C=C2)c2ccc(Nc3ccc(S(=O)(=O)O)cc3)cc2)cc(S(=O)(=O)O)c1N	inactive	
COc1cc([N+](=O)[O-])ccc1N		2.99 µM (active)
CN(Cc1cnc2nc(N)nc(N)c2n1)c1ccc(C(=O)N[C@@H](CCC(=O)O)C(=O)O)cc1		0.39 µM (active)
NC(=NCCCCCCN=C(N)/N=C(\N)Nc1ccc(Cl)cc1)/N=C(\N)Nc1ccc(Cl)cc1		9.25 µM (active)
CCCCc1ccc2ccccc2c1S(=O)(=O)O	inactive	
O=C(c1ccccc1)c1ccccc1	inactive	
CC(=O)Nc1ccc(O)cc1	inactive	
CC(O)COc1ccccc1 (stereo unspecified)	inactive	
CCCCCCc1ccc(N)cc1	inactive	
CC(C)[C@@H]1CC[C@@H](C)C[C@H]1O		0.48 µM (active)
